A short description of experiment [1]: NCI Yeast Anticancer Drug Screen. Data for the rad50 strain (AID 155).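 Note: 0% = growth of vehicle-only cultures of the same strain.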 The conditions noted are these: S. cerevisiae rad50 strain growth inhibition, active compounds read high. An outline of the steps:
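Yeast carrying a defined DNA repair defect were exposed to test compounds, and growth was compared with vehicle-treated controls to give percent inhibition.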

A short description of experiment [2]: NCI Yeast Anticancer Drug Screen. Data for the mec2-1 strain (AID 157). The conditions noted are these: S. cerevisiae mec2-1 strain, active compounds read high. An outline of the steps: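 Vehicle-treated cultures served as reference for growth inhibition of compound-exposed mec2-1 yeast.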
Experiment [3] can be described thus: NCI Yeast Anticancer Drug Screen. Data for the sgs1 mgt1 strain (AID 161).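 Note: 0% = growth of cultures given vehicle only.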 The settings on record: S. cerevisiae sgs1 mgt1 strain, active compounds read high. An outline of the steps:
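Read-out: growth inhibition vs vehicle controls. Cells: mutant yeast strain deficient in DNA damage repair.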

The nature of experiment [4]: NCI Yeast Anticancer Drug Screen. Data for the cln2 rad14 strain (AID 165).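 Note: 0% = growth equal to vehicle treated cultures.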 The settings on record: S. cerevisiae cln2 rad14 strain, active compounds read high. The essentials: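 Each compound was tested on cln2 rad14 yeast. Inhibition of growth was calculated against vehicle-exposed controls.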
Experiment [5] can be described thus: NCI Yeast Anticancer Drug Screen. Data for the bub3 strain (AID 167). The conditions noted are these: S. cerevisiae bub3 mutant strain, active compounds read high. An outline of the steps:
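Compounds were applied to a genetically altered yeast strain carrying a cell-cycle control defect. Growth inhibition was scored against vehicle-treated controls.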

The nature of experiment [6]: NCI Yeast Anticancer Drug Screen. Data for the mlh1 rad18 strain (AID 175). The settings on record: S. cerevisiae mlh1 rad18 strain growth inhibition, active compounds read high. An outline of the steps:
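Vehicle-treated cultures served as the reference for growth inhibition in a yeast strain carrying DNA damage repair alterations exposed to each compound.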

Setting [7] is: at 5.0 µM (retest, dose inferred, filed as 0.5).
The mark [8] stands for this setting: at 50.0 µM (retest, dose inferred, filed as 5.0).

Compounds without any hit were thinned out: in the full panel of roughly 79,000, 15% have a hit. A number with no mark means an inactive call. Activity calls are given as the source filed them. Cut-off read from the data, not from the text of the source: active = growth inhibition above about 70%; inactive = the rest.

In the case of `COC1/C=C\C=C(/C)C(=O)NC2=CC(=O)C(N)=C(CC(C)CC(OC)C(O)C(C)C=C(C)C1OC(N)=O)C2=O` (configuration not stated), the growth inhibition in experiment [1] (setting [7]) is -28%; in experiment [1] (setting [8]) it was 88% (active); in experiment [1] (at 50.0 µM), 86.4% (active); in experiment [2] (setting [7]), -23%; in experiment [2] (setting [8]) it was 91% (active); in experiment [2] (at 50.0 µM) it was 87.7% (active). In addition, the growth inhibition in experiment [3] (setting [7]) was 5%; in experiment [3] (setting [8]), 92% (active); in experiment [3] (at 50.0 µM), 88% (active); in experiment [4] (setting [7]), -36%; in experiment [4] (setting [8]), 81% (active); in experiment [4] (at 50.0 µM), 76.9% (active). Also, the growth inhibition in experiment [5] (setting [7]) is -16%; in experiment [5] (setting [8]) it was 93% (active); in experiment [5] (at 50.0 µM), 87.9% (active); in experiment [6] (setting [7]), -22%; in experiment [6] (setting [8]), 89% (active); in experiment [6] (at 50.0 µM) it was 84% (active).

As for `CN(C)/N=N/c1nc(Cc2ccccc2)[nH]c1C(N)=O`, the growth inhibition in experiment [1] (setting [7]) is 98% (active); in experiment [1] (setting [8]) it was 98% (active); in experiment [1] (at 50.0 µM), 98.5% (active); in experiment [2] (setting [7]), 16%; in experiment [2] (setting [8]), 99% (active); in experiment [2] (at 50.0 µM), 94.6% (active). Besides, the growth inhibition is 38% in experiment [3] (setting [7]); 99% (active) in experiment [3] (setting [8]); 99.2% (active) in experiment [3] (at 50.0 µM); 29% in experiment [4] (setting [7]); 99% (active) in experiment [4] (setting [8]); 92.9% (active) in experiment [4] (at 50.0 µM). The growth inhibition in experiment [5] (setting [7]) was 67%; in experiment [5] (setting [8]) it was 99% (active); in experiment [5] (at 50.0 µM), 96.5% (active); in experiment [6] (setting [7]), 99% (active); in experiment [6] (setting [8]), 99% (active); in experiment [6] (at 50.0 µM) it was 98.8% (active).

`O=C1OC(=O)C2C1C1(c3ccccc3)OC2(c2ccccc2)c2c(Br)c(Br)c(Br)c(Br)c21` (configuration not stated): the growth inhibition is 23% in experiment [1] (setting [7]); 99% (active) in experiment [1] (setting [8]); 98.8% (active) in experiment [1] (at 50.0 µM); 25% in experiment [2] (setting [7]); 100% (active) in experiment [2] (setting [8]); 99.4% (active) in experiment [2] (at 50.0 µM). Further, the growth inhibition in experiment [3] (setting [7]) is 15%; in experiment [3] (setting [8]) it was 99% (active); in experiment [3] (at 50.0 µM), 99.2% (active); in experiment [4] (setting [7]), 18%; in experiment [4] (setting [8]), 99% (active); in experiment [4] (at 50.0 µM), 98.6% (active). Besides, the growth inhibition was 2% in experiment [5] (setting [7]); 99% (active) in experiment [5] (setting [8]); 98.7% (active) in experiment [5] (at 50.0 µM); 38% in experiment [6] (setting [7]); 99% (active) in experiment [6] (setting [8]); 98.2% (active) in experiment [6] (at 50.0 µM).

Turning to `Cc1cc2nc3ccc(N(C)C)cc3nc2cc1N`, the growth inhibition in experiment [1] (setting [7]) was 42%; in experiment [1] (setting [8]), 94% (active); in experiment [1] (at 50.0 µM) it was 51.6%; in experiment [2] (setting [7]) it was 20%; in experiment [2] (setting [8]) it was 89% (active); in experiment [2] (at 50.0 µM) it was 93.8% (active). The growth inhibition in experiment [3] (setting [7]) is 42%; in experiment [3] (setting [8]), 94% (active); in experiment [3] (at 50.0 µM) it was 45.9%; in experiment [4] (setting [7]), 29%; in experiment [4] (setting [8]), 80% (active); in experiment [4] (at 50.0 µM), 82.2% (active). In addition, the growth inhibition in experiment [5] (setting [7]) is 19%; in experiment [5] (setting [8]), 90% (active); in experiment [5] (at 50.0 µM), 94.9% (active); in experiment [6] (setting [7]), 42%; in experiment [6] (setting [8]), 92% (active); in experiment [6] (at 50.0 µM) it was 92% (active).

In the case of `CCCCNc1ccc(C(=O)OC2CCN(C)CC2)c(Cl)c1`, the growth inhibition in experiment [1] (setting [7]) is 99% (active); in experiment [1] (setting [8]) it was 96% (active); in experiment [1] (at 50.0 µM), 97% (active); in experiment [2] (setting [7]), 99% (active); in experiment [2] (setting [8]), 97% (active); in experiment [2] (at 50.0 µM), 94.5% (active). Besides, the growth inhibition is 99% (active) in experiment [3] (setting [7]); 98% (active) in experiment [3] (setting [8]); 95.9% (active) in experiment [3] (at 50.0 µM); 98% (active) in experiment [4] (setting [7]); 96% (active) in experiment [4] (setting [8]); 84% (active) in experiment [4] (at 50.0 µM). Besides, the growth inhibition was 99% (active) in experiment [5] (setting [7]); 97% (active) in experiment [5] (setting [8]); 96.3% (active) in experiment [5] (at 50.0 µM); 99% (active) in experiment [6] (setting [7]); 96% (active) in experiment [6] (setting [8]); 92.8% (active) in experiment [6] (at 50.0 µM).

On to `Cc1ccc(NC(=O)Cc2nc3ccccc3s2)c(C)c1`, for which the growth inhibition in experiment [1] (setting [7]) was 7%; in experiment [1] (setting [8]) it was 99% (active); in experiment [1] (at 50.0 µM), 98.7% (active); in experiment [2] (setting [7]), 9%; in experiment [2] (setting [8]), 98% (active); in experiment [2] (at 50.0 µM), 99.3% (active). Moreover, the growth inhibition in experiment [3] (setting [7]) is 20%; in experiment [3] (setting [8]) it was 99% (active); in experiment [3] (at 50.0 µM), 99.5% (active); in experiment [4] (setting [7]), 6%; in experiment [4] (setting [8]), 91% (active); in experiment [4] (at 50.0 µM), 95.7% (active). Further, the growth inhibition in experiment [5] (setting [7]) was 29%; in experiment [5] (setting [8]), 99% (active); in experiment [5] (at 50.0 µM) it was 99% (active); in experiment [6] (setting [7]), 14%; in experiment [6] (setting [8]), 99% (active); in experiment [6] (at 50.0 µM), 99% (active).

On to `CC(C)NC(=O)O/N=C1\CCC2[C@@H]3CC=C4C[C@@H](OC(=O)NC(C)C)CC[C@]4(C)C3CC[C@]12C` (some centres not stated), for which the growth inhibition in experiment [1] (setting [7]) was 88% (active); in experiment [1] (setting [8]) it was 77% (active); in experiment [1] (at 50.0 µM), 83% (active); in experiment [2] (setting [7]), 91% (active); in experiment [2] (setting [8]) it was 67%; in experiment [2] (at 50.0 µM) it was 83% (active). In addition, the growth inhibition in experiment [3] (setting [7]) was 90% (active); in experiment [3] (setting [8]) it was 73% (active); in experiment [3] (at 50.0 µM), 92.3% (active); in experiment [4] (setting [7]) it was 95% (active); in experiment [4] (setting [8]), 75% (active); in experiment [4] (at 50.0 µM), 81.2% (active). For the same molecule, the growth inhibition in experiment [5] (setting [7]) is 83% (active); in experiment [5] (setting [8]), 72% (active); in experiment [5] (at 50.0 µM) it was 91.2% (active); in experiment [6] (setting [7]), 91% (active); in experiment [6] (setting [8]) it was 71% (active); in experiment [6] (at 50.0 µM) it was 92% (active).

Regarding `S=c1[nH]c2c(-c3ccccc3)cccc2s1`, the growth inhibition in experiment [1] (setting [7]) was -4%; in experiment [1] (setting [8]), 74% (active); in experiment [1] (at 50.0 µM) it was 62.1%; in experiment [2] (setting [7]) it was -6%; in experiment [2] (setting [8]) it was 62%; in experiment [2] (at 50.0 µM), 76.9% (active). The growth inhibition in experiment [3] (setting [7]) is 12%; in experiment [3] (setting [8]), 78% (active); in experiment [3] (at 50.0 µM) it was 86.2% (active); in experiment [4] (setting [7]) it was -16%; in experiment [4] (setting [8]), 41%; in experiment [4] (at 50.0 µM), 60.5%. Besides, the growth inhibition is -20% in experiment [5] (setting [7]); 44% in experiment [5] (setting [8]); 53.8% in experiment [5] (at 50.0 µM); 1% in experiment [6] (setting [7]); 65% in experiment [6] (setting [8]); 87.5% (active) in experiment [6] (at 50.0 µM).

Regarding `C/C(=C/C(=O)/C=C/c1ccccc1)c1c(C)[nH]c2ccccc12`, the growth inhibition is -24% in experiment [1] (setting [7]); -3% in experiment [1] (setting [8]); 4.3% in experiment [1] (at 50.0 µM); -17% in experiment [2] (setting [7]); 3% in experiment [2] (setting [8]); -19.1% in experiment [2] (at 50.0 µM). For the same molecule, the growth inhibition in experiment [3] (setting [7]) was -6%; in experiment [3] (setting [8]), -4%; in experiment [3] (at 50.0 µM) it was -7.4%; in experiment [4] (setting [7]) it was 1%; in experiment [4] (setting [8]) it was -6%; in experiment [4] (at 50.0 µM), 34.4%. Further, the growth inhibition is 0% in experiment [5] (setting [7]); 1% in experiment [5] (setting [8]); 81.9% (active) in experiment [5] (at 50.0 µM); 4% in experiment [6] (setting [7]); 16% in experiment [6] (setting [8]); -0.4% in experiment [6] (at 50.0 µM).

(Values after PubChem BioAssay (NCI).)
